From PubChem BioAssay (NCI)
About 83,000 compounds went through this panel and 20% of them were active in at least one assay; those are over-represented in the sample as a whole.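 The test compound was applied at a single concentration to cells in 96-well plates for 48 hours, and percent growth was recorded.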 Values without a mark were called inactive. Calls of active or inactive are those of the source. How the source made its calls: active means growth percent below 10; inactive means the rest.

Assays:
Experiment in all cases: NCI-60 one-dose screen, 48 h (100 = growth as untreated, 0 = no growth, -100 = all killed)
Conditions in all cases: 10 µM unless noted
[1] = test system: HCT-15 colon
[2] = test system: HT29 colon
[3] = test system: SNB-75 CNS
[4] = test system: SNB-19 CNS
[5] = test system: U251 CNS
[6] = test system: PC-3 prostate
[7] = test system: SK-MEL-5 melanoma
[8] = test system: UACC-62 melanoma
[9] = test system: LOX IMVI melanoma
[10] = test system: SK-MEL-28 melanoma

| SMILES | growth [1] | growth [2] | growth [3] | growth [4] | growth [5] | growth [6] | growth [7] | growth [8] | growth [9] | growth [10] |
| --- | --- | --- | --- | --- | --- | --- | --- | --- | --- | --- |
| C[C@@]12CC=C3c4nc(Nc5cccc(O)c5)sc4CC[C@]3(C)[C@H]1CC[C@]1(C)C(=O)CC[C@@H]21 | -47.9% (active) | -29% (active) | 37.3% | 57.9% | 18.8% | 28.1% | 64.8% | 28.8% | -52.7% (active) | 41.2% |
| COC(=O)[C@@H](C)C[C@H](Cc1ccc2ccccc2c1)NC(=O)c1csc([C@@H](C[C@H](C(C)C)N(C)C(=O)[C@@H](NC(=O)[C@H]2CCCCN2C)C(C)C)OC(C)=O)n1 | 70.3% | 1.71% (active) | 42.8% | 51.8% | 22.1% | 47.3% | -21% (active) | 49.3% | 28.3% | 68.6% |
| C/C(Cc1ccc(Cl)cc1)=C(\c1ccc(OCCN2CCOCC2)cc1)c1ccc(OC(=O)Cc2ccccc2)cc1 | 91.1% | 79.5% | 89.6% | 101% | 97.4% | 81.9% | 95.6% | 84.5% | 97% | 99.7% |
| ClCCN(CCCl)c1nc(Cl)c(C2CC(c3ccccc3)=NN2c2cc(Cl)cc(Cl)c2)s1 (stereo not drawn) | 104% | 101% | 96.4% | 98.7% | 99.4% | 93.7% | 102% | 92.9% | 99.2% | 106% |
| Clc1cc(N2CC2)nc(N2CC2)n1 | 72.5% | 79.8% | 70.6% | 65.9% | 67.9% | 65.2% | 73.9% | 54.4% | 51.7% | 92.1% |
| CC(CC1CCCCC1)NCc1ccccc1 (stereo not drawn) | 94.4% | 93.2% | 100% | 100% | 106% | 88.6% | 99.1% | 93.3% | 83.7% | 103% |
| Nc1ccc2c(c1)oc1ccccc12 | 112% | 92.2% | 81.1% | 110% | 94.4% | 82.6% | 104% | 94.9% | 109% | 104% |
| O=C1N[C@@H]2[C@@H](O)[C@@H](O)[C@H](O)C[C@H]2c2cc3c(c(O)c21)OCO3 | 1.81% (active) | -14.9% (active) | -25.3% (active) | -8.68% (active) | -10.5% (active) | -8.66% (active) | -72.7% (active) | -48.3% (active) | – | – |
| CCOC(=O)[C@@H](C)C[C@H](Cc1ccccc1)NC(=O)c1csc([C@@H](C[C@H](C(C)C)N(C)C(=O)[C@@H](NC(=O)[C@H]2C[C@H](O)CCN2C)C(C)C)OC(C)=O)n1 | 9.76% (active) | 0.338% (active) | 10.6% | 21.8% | 10.1% | 24.5% | -4.08% (active) | 38.4% | 18.2% | 51.1% |
| C[C@]12CCc3sc(-c4cccc(F)c4)nc3C1=CC[C@@H]1[C@@H]2CC[C@]2(C)C(=O)CC[C@@H]12 | -38.2% (active) | 5.21% (active) | 44.6% | 60% | 18.8% | 35% | 61.5% | 34.9% | 1.34% (active) | 48% |
| O=C1C(=Cc2cn(Cc3ccccc3)c3ccccc23)C(=O)N(Cc2ccccc2)C(=O)N1Cc1ccccc1 | 85.8% | 111% | 45% | 87.1% | 75.7% | 90.3% | 104% | 53.1% | 87.2% | 110% |
| O=C1OCC2=C1C(c1ccccc1)c1cc3c(cc1N2)OCO3 (stereo not drawn) | 10.9% | 4.87% (active) | 45.9% | 36.2% | 9.54% (active) | 25.9% | -39.6% (active) | 31% | 26.2% | 64.2% |
| CC(=O)O[C@H](C[C@H](C(C)C)N(C)C(=O)[C@@H](NC(=O)[C@H]1CCCCN1C)C(C)C)c1nc(C(=O)N[C@@H](Cc2ccccc2)C[C@H](C)C(=O)O)c(C(C)C)s1 | 8.7% (active) | 2.43% (active) | 22.6% | 27.6% | 15.4% | 29.9% | -43.9% (active) | 31.1% | 10.5% | 60.9% |
| CCOC(=O)N[C@H]1CCc2c(Br)c(OC)c(OC)c(OC)c2-c2ccc(SC)c(=O)cc21 | 8.88% (active) | 13.1% | 17.2% | 28.7% | 19.7% | 24.2% | -23.4% (active) | 38.7% | 9.29% (active) | 56.8% |
| O=P1(NCCCl)OCCCN1CCCl (stereo not drawn) | 98.9% | 103% | 115% | 111% | 117% | 93.7% | 112% | 107% | 99.8% | 116% |
| C[C@]12CC[C@@H]3c4ccc(Oc5nc(N6CC6)nc(N6CC6)n5)cc4CC[C@H]3[C@@H]1CCC2=O | 37.4% | 19.3% | 30.3% | 48.8% | 31.9% | 53.8% | 5.82% (active) | 18.4% | -63.1% (active) | 63.5% |
| CCOC(=O)[C@@H](C)C[C@H](Cc1ccccc1)NC(=O)c1csc([C@@H](C[C@H](C(C)C)N(C)C(=O)[C@H](CC)NC(=O)[C@H]2CCCCN2C)OC(C)=O)n1 | 9.87% (active) | 4.72% (active) | 25.4% | 19.7% | 11.7% | 23.8% | -52.9% (active) | 30.9% | 9.39% (active) | 61.8% |
| CC[C@H](C)[C@@H]([C@@H](CC(=O)N1CCC[C@H]1[C@H](OC)[C@@H](C)C(=O)N[C@H](C)[C@@H](O)c1ccccc1)OC)N(C)C(=O)[C@@H](NC(=O)[C@@H](NC)C(C)C)C(C)C | 17.2% | 3.65% (active) | 39% | 45.4% | 6.43% (active) | 29.1% | -37.6% (active) | 47.3% | 19.6% | 63.5% |
| COc1cc2ncnc(Nc3ccc(F)c(Cl)c3)c2cc1OCC(=O)N1CCN(C)CC1 | 93.4% | 90.6% | 92.2% | 79.6% | 101% | 86% | 97.5% | 98.1% | 91.5% | 102% |
| CC(=O)O[C@H](C[C@H](C(C)C)N(C)C(=O)[C@@H](NC(=O)[C@H]1CCCCN1C)C(C)C)c1nc(C(=O)N[C@@H](Cc2ccccc2)C[C@H](C)C(=O)O)c(CCOCc2ccccc2)s1 | 6.72% (active) | -4.51% (active) | 0.84% (active) | 16% | 11.5% | 21.9% | -40.5% (active) | 27.1% | 11.8% | 42% |
| CCCCCCCC[N+](C)(CCCCCCCC)CCCCCCCC | -75% (active) | -100% (active) | -100% (active) | -89.6% (active) | -75% (active) | -91.3% (active) | -100% (active) | -94.5% (active) | -74.7% (active) | -100% (active) |
| CC(=O)ONc1ccc([N+](=O)[O-])c(C(F)(F)F)c1 | 108% | 108% | 82.9% | 107% | 104% | 95.4% | 109% | 96.8% | 98.8% | 110% |
| COc1ccc2c(c1)c(C1(O)CC(CSC#N)OC1=O)cn2C(=O)c1ccc(Cl)cc1 (stereo not drawn) | 98.7% | 110% | 83.7% | 99.3% | 102% | 96.2% | 111% | 88.6% | 97.8% | 150% |
| CCOP1(=O)CC(C)=C(Cl)C(P(=O)(OCC)OCC)C1 (stereo not drawn) | 101% | 96.2% | 78.7% | 89.9% | 101% | 92.6% | 101% | 92.3% | 92.6% | 87.3% |
| CCCCCC1(CCBr)C(=O)NC(=O)NC1=O | 97.7% | 107% | 99.2% | 111% | 93.4% | 100% | 109% | 108% | 104% | 118% |
